# Screens: PubChem, National Center for Advancing Translational Sciences (NCATS)
# NPC1 prom act: activates the NPC1 promoter; Huh7 NPC1 promoter luciferase reporter, 24 h; Potency, µM (series often up to 9.22 µM), inactives show at the highest dose activation, actives largely listed as activators; actives 2.4% (n = 320,000); AID 485313; further: % of control where 0% means no effect; nearly all actives have a fitted effect of over 60% in size
#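 In 1536-well qHTS, Huh7 cells harboring an NPC1 promoter–luciferase construct received compound for 24 h; activation was quantified by luminescence following luciferase reagent addition.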
# SMN2 splice enh: enhancers of SMN2 splice variant expression | HEK293 SMN2-luciferase splicing reporter, luminescence, 30-36 h | Potency, µM (titrated, usually from 46.1 µM), without a hit: at the highest dose activity change, positive = activation, most hits filed as activators | actives 2.8% (n = 210,000) | AID 1458; further: % of control where 0% means no effect; nearly all actives have a fitted effect of over 55% in size
#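 qHTS luciferase splicing reporter: luminescence rises when SMN2 exon 7 is included in transfected HEK293 cells. Compound exposure lasted 30-36 h at 37C, with 4.5 mM final sodium butyrate as control, followed by a ONE-Glo read.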
# FLuc counter: inhibits or activates purified firefly luciferase, miR-21 counter-screen. P08659. actives 6.9% (n = 360,000). purified FLuc, Km substrates, luminescence inhibition. Potency, µM (top dose mostly 57.5 µM), inactives show at the top dose activity change, negative = inhibition, hits mostly inhibitors;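 further: plate controls were vehicle for no effect and reference inhibitor for full effect; nearly all actives have a fitted effect of over 55% in size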
# Target sequence (P08659 whole entry, looked up): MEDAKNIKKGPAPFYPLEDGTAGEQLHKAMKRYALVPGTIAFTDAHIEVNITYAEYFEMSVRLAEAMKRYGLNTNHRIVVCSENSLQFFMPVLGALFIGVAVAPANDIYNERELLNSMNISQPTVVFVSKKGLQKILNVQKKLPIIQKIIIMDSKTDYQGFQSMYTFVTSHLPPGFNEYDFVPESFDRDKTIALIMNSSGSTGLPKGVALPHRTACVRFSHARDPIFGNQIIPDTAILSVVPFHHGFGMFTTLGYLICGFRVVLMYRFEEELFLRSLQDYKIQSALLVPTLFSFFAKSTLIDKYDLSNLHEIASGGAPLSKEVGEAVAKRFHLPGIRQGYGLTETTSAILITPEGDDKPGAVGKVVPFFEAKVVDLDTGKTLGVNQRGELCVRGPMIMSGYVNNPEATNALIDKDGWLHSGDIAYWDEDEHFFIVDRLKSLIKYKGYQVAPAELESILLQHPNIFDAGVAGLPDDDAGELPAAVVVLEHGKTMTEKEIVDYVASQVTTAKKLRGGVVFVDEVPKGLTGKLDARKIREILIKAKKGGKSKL
#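 Purified P. pyralis luciferase, 10 nM final, with Km-level 10 uM D-luciferin and 10 uM ATP in 50 mM Tris acetate pH 7.5, 10 mM Mg acetate, 0.01% Tween-20, 0.05% BSA; 6-point qHTS titration about 60 µM downward; luminescence read.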
# ELG1 genotox: inducers of genotoxicity in HEK293T ELG1-luciferase cells; actives 1.3% (n = 330,000); Potency, µM (highest dose often 46 µM), for inactives: top-dose activity change, positive = activation, most hits filed as activators; HEK293T ELG1-luciferase reporter, luminescence, 16 h; further: % of control where 0% means no effect; nearly all actives have a fitted effect of over 60% in size
#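 Genotoxicity was scored as increased ELG1-luciferase reporter signal, measured by ONE-Glo luminescence (30 min, room temperature). Compound or vehicle exposure of the HEK293T reporter cells lasted 16 hr at 37°C.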
# p53 reactivation: restores transcriptional activity of mutant p53 | H1299 p53-A138V BP100-luciferase reporter, luminescence, 24 h | Potency, µM (series often up to 92.2 µM), for the others: at the top dose activity change, positive = activation, hits mostly activators | actives 0.063% (n = 320,000) | AID 504706; further: % of control where 0% means no effect; nearly all actives have a fitted effect of over 45% in size
#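 H1299 (p53-null), stable ts p53-A138V + BP100-Luc; 1000 cells/well, Opti-MEM/10% FBS; cpd 4 pt, 1:5; 24 h, 37 deg C, 5% CO2; detection reagent 10 min RT; luminescence.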
# Rab9 promoter act: Rab9 promoter activation; Huh7 Rab9 promoter-luciferase reporter, luminescence, 24 h; actives 2.8% (n = 320,000); Potency, µM (series often up to 9.22 µM), for the others: at the highest dose activation, negative = inhibition, most hits filed as activators; further: % of control where 0% means no effect; nearly all actives have a fitted effect of over 60% in size
#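 Quantitative HTS format; Huh7 Rab9-luciferase reporter cells (1500/well) receive compound 2 h post-plating, incubate 24 h at 37 °C, then get luciferase reagent for 10 min before luminescence reading.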
# The depositor's hits bear a star; ? = inconclusive; . = no result given; [ ] = remark or other dose. This is a sample that favours compounds with a hit; in the whole collection about 7.3% have one here. The call rests on the fitted dose curve; in most records, active means well fitted curve in the direction sought with a large enough effect; inconclusive means small, poorly fitted or top-dose-only effect, or another doubt; inactive means no such curve, though single readings can be large; an effect the other way counts as inactive or inconclusive. Potency means the concentration at half of the fitted maximal effect.
SMILES,NPC1 prom act,SMN2 splice enh,FLuc counter,ELG1 genotox,p53 reactivation,Rab9 promoter act
Cc1ccccc1C(=O)Nc1nnc(S(=O)(=O)N2CCc3ccccc32)s1,.,.,1.6%,.,.,.
CCc1ccc(/C=C(/C#N)c2nc(-c3ccc(C)cc3)cs2)cc1,.,6.8%,0.5%,.,.,.
CCCn1nnc(NC(=O)c2ccc(Br)cc2)n1,?,14.1µM*,?,9.2µM*,?,3.98µM*
CCN(CC)c1ccc(NC(=O)C(C)C)cc1,10.6%,-13.2%,-14.9%,11.2%,?,12.9%
COc1ccc(NC2=Nc3cccc4cccc2c34)cc1,-1.8%,-10.8%[1.84 µM],13.5µM*,10.8%,1.1%,-1.9%
Oc1ccc(-c2csc(Nc3ncccn3)n2)cc1O,22.4%,?,8.49µM*,?,12.8%,-1.9%
COc1ccc(CNC(=O)CCC2N=C3c4ccccc4N=C(SCc4cccc(F)c4)N3C2=O)cc1 (stereo unspecified),.,.,5.4%,.,.,.
O=C(c1cc2cc(Br)ccc2o1)N1CCN(c2ccccc2)CC1,-1.4%,.,19µM*,?,25.6%,-0.6%
COc1ccc(CCNC(=O)Cn2nnc(-c3ccc(OC)c(OC)c3)n2)cc1OC,-2.5%,-8.1%,-5.7%,-3.4%,-0.2%,-2.9%
COc1ccc(OCc2cc(C(=O)NCC3CCOCC3)no2)c(Cl)c1,?,.,13.5µM*,?,?,?
CCOC(=O)c1sc(NC(=O)C(OC(C)=O)c2ccccc2)nc1C (stereo unspecified),-3.4%,35.5µM*,0.2%,10.2%,26.0%,4.6%
CC(Oc1ccc(Cl)cc1Cl)c1nc(-c2ccc(NC(=O)c3cccnc3)cc2)no1 (stereo unspecified),0.0%,-87.1%,1.1%,-20.1%,-13.6%,1.9%
O=C(CNc1cccc(F)c1)N1CCc2ccccc2C1,3.16µM*,.,13.5µM*,?,?,4.47µM*
CC1CCc2nc(NC(=O)C3COc4ccccc4O3)sc2C1 (stereo unspecified),?,-51.2%,0.536µM*,?,-2.7%,?
O=C1ON=C(c2ccccc2)/C1=C/c1ccco1,0.3%,12.3%,?,5.2%,-2.3%,1.7%
CCCCNC(=O)C1CC(c2cccc([N+](=O)[O-])c2)=NO1 (stereo unspecified),2.82µM*,?,10.7µM*,?,?,2.82µM*
COc1cccc(/C=N/Nc2cc(Cl)nc(C)n2)c1O,?,.,3.01µM*,6.6%,4.1%,2.2%
CC(=O)c1cccc(NC(=O)c2ccc(NS(C)(=O)=O)cc2)c1,1.7%,11.4%,-19.4%,0.9%,3.4%,6.4%
COc1ccc(-c2nnc3c4ccccc4c(C)nn23)cc1,?,?,15.1µM*,?,?,?
CCCCCCC1CCC(C(=O)N2CCOCC2)CC1 (stereo unspecified),-3.1%,-4.4%,-18.1%,-1.7%,6.7%,-1.0%
Cc1cccc(NC(=O)Nc2ccc3c(c2)CCC3)c1,2µM*,.,3.01µM*,?,?,1.78µM*
O=C(Nc1cccc(Cl)c1)Nc1ccccc1C(=O)O,0.562µM*,.,0.849µM*,?,?,0.126µM*
COC(=O)c1ccc(NC(=O)CSc2nc(=O)n(Cc3ccco3)c3c2CCC3)cc1,.,.,-12.9%,.,.,.
COc1ccccc1NC(=O)CCc1nc2ccccc2s1,-2.7%,3.6%,-1.5%,0.1%,-2.4%,10.0%
O=C(Nc1ccc2c(c1)CCCN2C(=O)c1ccccc1)c1ccccc1,26.4%,.,13.5µM*,-5.6%,15.8%,?
SMILES,NPC1 prom act,SMN2 splice enh,FLuc counter,ELG1 genotox,p53 reactivation,Rab9 promoter act
COc1ccc(CCNc2cc(C)nc3c(-c4ccccc4OC)cnn23)cc1OC,-5.1%,.,3.6%,-7.2%,-2.4%,4.3%
Cc1ccc(NC(=O)c2snc3ccc(Cl)cc23)cc1C,8.8%,11.2µM*,12µM*,18.2%,28.2%,?
COc1ccc(S(=O)(=O)N(CC(=O)NCCSc2ccccc2)c2ccc(Cl)cc2)cc1,.,-6.6%,-10.6%,.,.,.
COCCN1Cc2cccc(C(=O)Nc3cccc(-c4nc5ccccc5[nH]4)c3)c2C1=O,7.0%,.,?,-2.7%,27.2%,-0.2%
CCOC(=O)c1c(-c2ccccc2)nc2cc(C)ccn12,?,25.2%,10.7µM*,12.6%,17.0%,?
CCC(=O)Nc1nc2ccc([N+](=O)[O-])cc2s1,19.8%,.,-17.7%,-1.2%,22.6%,3.4%
O=C(/C=C/c1ccccc1Cl)NC(=S)Nc1ccccc1C(=O)NC1CCCCC1,13.0%,10.5%,16.9µM*,2.8%,2.5%,?
Cc1cc(C)c2c(n1)sc1c(=O)n(-c3cc(Cl)ccc3C)nnc12,.,-5.9%,7.2%,.,.,.
COc1cccc(Cn2ncc3c4sc(B(O)O)cc4n(C)c3c2=O)c1,-11.2%,.,-3.2%,.,.,-2.6%
CCN(CC)S(=O)(=O)c1cc(NC(=O)c2cccc(N3C(=O)CCC3=O)c2)ccc1Cl,-1.6%,.,?,-1.7%,-1.1%,-5.4%
O=C(c1ccc2c(c1)N(Cc1ccc(Cl)cc1)C(=O)c1ccccc1S2=O)N1CCN(c2ccccc2F)CC1 (stereo unspecified),.,-8.0%,-1.8%,.,.,.
O=C(CN1C(=O)NC2(CCCCCCC2)C1=O)NCc1ccccc1,.,.,.,4.0%,-3.6%,.
Cc1onc(-c2ccccc2)c1C(=O)N/N=C/C(Br)=C/c1ccccc1,2.1%,-59.5%,-4.2%,?,0.6%,-4.1%
Clc1ccc2[nH]c(-c3ccccc3)cc2c1,3.16µM*,?,10.7µM*,?,?,2.51µM*
CCCCC(=O)OCc1nc2ccccc2s1,-0.7%,9.7%,21.3µM*,8.6%,?,15.0%
COc1ccc(-n2ncc3c(NCc4cccnc4)ncnc32)cc1,1.26µM*,.,6.75µM*,?,?,1µM*
S=C(Nc1ccc(Br)cc1)N1CCCC1,15.9%,8.91µM*,15.1µM*,12.2%,15.6%,3.3%
O=C(Nc1ccccc1)Nc1ccc(-n2ccc(C(F)(F)F)n2)cc1,2.82µM*,.,4.26µM*,?,?,1.78µM*
COc1ccccc1Nc1cc(C(=O)N2CCc3ccccc3C2)c2ccccc2n1,0.8%,-3.9%,?,-13.9%,0.4%,10.1%
C[C@]12CC[C@H](O)CC1=CC[C@H]1[C@@H]2CC[C@@]2(C)C(N(CCO)CCO)CC[C@@H]12 (stereo partly specified),.,-2.1%[9.22 µM],.,.,.,.
CS(=O)(=O)c1ccc(C(=O)Nc2ccc(-c3nc4ccccc4[nH]3)cc2)cc1,?,.,2.2%,10.0%,27.9%,2.51µM*
Cc1ccc(NC(=O)c2cnccn2)cc1C,3.16µM*,.,10.7µM*,?,14.2%,3.16µM*
Cc1cc(OCc2cc(C(=O)N(C)CCOc3ccccc3)no2)cc(C)c1Cl,1.3%,.,1.9%,-2.3%,6.5%,-5.0%
